Screens (PubChem BioAssay)
TRHR ag = agonists of human TRH receptor; 360,000 tested, 0.18% active; AID 493084; TRHR cells, calcium flux fluo-8, FDSS agonist mode; activation, % at 2 µM; further: 0% is about no effect
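Steps: seed TRHR cells overnight; add fluo-8 no-wash Ca dye, RT 30 min–1.5 h; record 10 s baseline; pin-transfer compounds; monitor fluorescence 1 cycle/s for the agonist window. Calcium increases flag candidate agonists.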
D1 ag = activates the human D1 dopamine receptor. activation, % at 2 µM. HEK293 T-REx D1 cells, calcium flux, agonist mode. P21728. 360,000 tested, 1% active; further: 0% is about no effect
Target sequence (P21728 whole entry, looked up): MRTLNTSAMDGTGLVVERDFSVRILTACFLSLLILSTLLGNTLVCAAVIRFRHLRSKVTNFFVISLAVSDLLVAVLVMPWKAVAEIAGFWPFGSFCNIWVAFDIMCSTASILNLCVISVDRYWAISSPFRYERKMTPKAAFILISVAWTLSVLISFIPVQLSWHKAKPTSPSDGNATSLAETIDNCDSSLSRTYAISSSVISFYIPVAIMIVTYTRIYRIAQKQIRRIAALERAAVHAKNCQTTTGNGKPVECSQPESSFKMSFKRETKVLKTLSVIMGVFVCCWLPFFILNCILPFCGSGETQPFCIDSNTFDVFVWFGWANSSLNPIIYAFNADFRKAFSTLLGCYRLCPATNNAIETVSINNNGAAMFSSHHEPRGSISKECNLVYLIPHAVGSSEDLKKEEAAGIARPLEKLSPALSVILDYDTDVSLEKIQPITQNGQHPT
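Tetracycline-induced HEK293 TREx D1 cells, force-coupled to calcium signalling, were dye-loaded with a no-wash calcium kit. Compound was pin-added after a 10 s baseline. Fluorescence was read kinetically at 1 cycle/s for 180 s, with calcium rises flagged as agonism.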
D1 PAM = enhances dopamine response at the human D1 receptor | 360,000 tested, 0.036% active | potentiation, % at 10 µM | AID 504651 | HEK293 TREx D1 cells, calcium flux, dopamine EC20 potentiation | P21728; in the data active means potentiation above about 30%; further: 0% is about no effect
TRHR PAM = TRH receptor (human) allosteric enhancement; P34981; TRHR cells, fluo-8 calcium fluorescence, EC20 TRH enhancement; enhancement, % at 2 µM; 360,000 tested, 0.66% active; in the data active means enhancement above about 30%; further: 0% is about no effect
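Enhancer read-out: after compound pinning and an initial kinetic agonist-mode read, an EC20 of TRH (10 nM final) was injected and fluo-8 calcium signal (Ex 480/Em 530) followed at 1 s/cycle for 100 cycles in TRHR-expressing cells.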
D1 antagonist = antagonists of human D1 dopamine receptor | P21728 | HEK293 TREx D1 cells, calcium flux, dopamine EC80; active compounds read low | activity change, negative = inhibition, % at 10 µM | 360,000 tested, 3.2% active | AID 504652; in the data active means activity change below about -30%; further: on the % scale 0 is the no-effect control and ±100 the full control effect
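After overnight tetracycline induction at 30 C, force-coupled D1 HEK293 cells took up a no-wash calcium dye at room temperature. Compounds were added and monitored 180 s, and the response to EC80 dopamine was then recorded.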
The depositor's hits bear a star. In the library only some 4.6% were active in any assay of this set; here they are far more common. Unless noted, no stated cut-off is given here; in the data, active means activation above about 30%; inactive means the rest.

Results for Cc1ccc(-n2ncc3c(N4CCC(C(N)=O)CC4)ncnc32)c(C)c1 ?
TRHR ag: 0; D1 ag: 0; D1 PAM: -6; TRHR PAM: 15; D1 antagonist: -13

Results for CNC(=O)c1c(NC(=O)/C=C/c2ccccc2Cl)sc2c1CCC2 ?
TRHR ag: 0; D1 ag: 2; D1 PAM: 6; TRHR PAM: -6; D1 antagonist: 5

How did COC(=O)C1=NNC2C(=O)N(C3CCCCC3)C(=O)C12 (stereo unspecified) do in these assays?
TRHR ag: 0; D1 ag: 1; D1 PAM: 2; TRHR PAM: 6; D1 antagonist: 3

Results for CN(C)C=Nc1c(Br)cc(Br)c2nonc12 ?
TRHR ag: 141*; D1 ag: 415*; D1 PAM: 6; TRHR PAM: 11; D1 antagonist: -74*

How did COc1ccc(S(=O)(=O)Nc2cccc(-c3ccc(N4CCC(C)CC4)nn3)c2)cc1OC do in these assays?
TRHR ag: 0; D1 ag: 4; D1 PAM: -1; TRHR PAM: -1; D1 antagonist: -4

What do the screens show for `CN1CCC(N(C)S(=O)(=O)c2ccc(NC(=O)COc3ccc([N+](=O)[O-])cc3)cc2)CC1`?
TRHR ag: 2; D1 ag: 34*; D1 PAM: -8; TRHR PAM: -3; D1 antagonist: -4

Results for O=C(CSc1nc2c([nH]c3ccccc32)c(=O)n1-c1ccc(F)cc1)N1CCc2ccccc21 ?
TRHR ag: 0; D1 ag: 2; D1 PAM: -4; TRHR PAM: 9; D1 antagonist: -45*

How did Cc1cc(O)cc(O)c1C(=O)Cc1ccccc1 do in these assays?
TRHR ag: 0; D1 ag: 8; D1 PAM: -7; TRHR PAM: -1; D1 antagonist: -12

Results for Cc1c(NC(=O)c2cc(-n3cnnc3)ccc2Cl)cccc1-c1nc2ccccc2s1 ?
TRHR ag: 0; D1 ag: 1; D1 PAM: -3; TRHR PAM: 5; D1 antagonist: -39*

What do the screens show for `Cc1cccc(C)c1NC(=O)CNC(=O)c1ccccc1`?
TRHR ag: 1; D1 ag: 11; TRHR PAM: -4; D1 antagonist: -31*

What do the screens show for `COc1ccc(CN2C(=O)N(c3ccc(OC)cc3)C(=O)C2CC(=O)Nc2ccccc2)cc1` (stereo unspecified)?
TRHR ag: 0; D1 ag: 2; D1 PAM: -1; TRHR PAM: 5; D1 antagonist: -3

What do the screens show for `CCOc1ccc(CN2CCC(C(=O)Nc3cccc(-c4ccn[nH]4)c3)CC2)cc1Cl`?
TRHR ag: 2; D1 ag: 17; D1 PAM: -9; TRHR PAM: 1; D1 antagonist: -53*

What do the screens show for `COc1cc(/C=N/NC(N)=O)ccc1OC(=O)c1ccco1`?
TRHR ag: 0; D1 ag: 4; D1 PAM: -3; TRHR PAM: -2; D1 antagonist: -35*

What do the screens show for `CCOc1ccc(C(=O)Nc2ccc(S(=O)(=O)N3CCCCC3c3cccnc3)cc2)cc1` (stereo unspecified)?
TRHR ag: 0; D1 ag: 3; D1 PAM: -3; TRHR PAM: 1; D1 antagonist: 12

Results for Cc1ccc(OCCn2c(C)nc3ccccc32)cc1 ?
TRHR ag: -1; D1 ag: 14; D1 PAM: -12; TRHR PAM: -12; D1 antagonist: -45*

What do the screens show for `Oc1[nH]c2ccccc2c1N=Nc1ccccc1F`?
TRHR ag: 9; D1 ag: 39*; D1 PAM: -6; TRHR PAM: -3; D1 antagonist: -2

What do the screens show for `NC(=O)NC(=O)COC(=O)c1cccc(S(=O)(=O)N2CCCCCC2)c1`?
TRHR ag: 0; D1 ag: 1; D1 PAM: -6; TRHR PAM: 3; D1 antagonist: -44*

What do the screens show for `COc1cc(Nc2nc3ccccc3nc2NS(=O)(=O)c2ccc([N+](=O)[O-])cc2)cc(OC)c1OC`?
TRHR ag: 0; D1 ag: 1; D1 PAM: -20; TRHR PAM: 5; D1 antagonist: -74*
